Source: PubChem BioAssay
EPAC1 antagonist: antagonists of human EPAC1 | O95398 | EPAC1 GEF assay, Rap1b-BODIPY-GDP exchange fluorescence | Potency, µM (titrated, usually from 115 µM), usual class: inhibitors | 360,000 compounds, 0.14% hits; also: nearly all actives have a fitted effect of over 50% in size
EPAC2 antagonist: EPAC2 (human) antagonism; Potency, µM (top dose mostly 114 µM), most hits filed as inhibitors; EPAC2 GEF exchange of Rap1B-BODIPY-GDP, fluorescence; Q8WZA2; 360,000 compounds, 0.18% hits; also: nearly all actives have a fitted effect of over 45% in size
Target sequence (Q8WZA2 whole entry, looked up): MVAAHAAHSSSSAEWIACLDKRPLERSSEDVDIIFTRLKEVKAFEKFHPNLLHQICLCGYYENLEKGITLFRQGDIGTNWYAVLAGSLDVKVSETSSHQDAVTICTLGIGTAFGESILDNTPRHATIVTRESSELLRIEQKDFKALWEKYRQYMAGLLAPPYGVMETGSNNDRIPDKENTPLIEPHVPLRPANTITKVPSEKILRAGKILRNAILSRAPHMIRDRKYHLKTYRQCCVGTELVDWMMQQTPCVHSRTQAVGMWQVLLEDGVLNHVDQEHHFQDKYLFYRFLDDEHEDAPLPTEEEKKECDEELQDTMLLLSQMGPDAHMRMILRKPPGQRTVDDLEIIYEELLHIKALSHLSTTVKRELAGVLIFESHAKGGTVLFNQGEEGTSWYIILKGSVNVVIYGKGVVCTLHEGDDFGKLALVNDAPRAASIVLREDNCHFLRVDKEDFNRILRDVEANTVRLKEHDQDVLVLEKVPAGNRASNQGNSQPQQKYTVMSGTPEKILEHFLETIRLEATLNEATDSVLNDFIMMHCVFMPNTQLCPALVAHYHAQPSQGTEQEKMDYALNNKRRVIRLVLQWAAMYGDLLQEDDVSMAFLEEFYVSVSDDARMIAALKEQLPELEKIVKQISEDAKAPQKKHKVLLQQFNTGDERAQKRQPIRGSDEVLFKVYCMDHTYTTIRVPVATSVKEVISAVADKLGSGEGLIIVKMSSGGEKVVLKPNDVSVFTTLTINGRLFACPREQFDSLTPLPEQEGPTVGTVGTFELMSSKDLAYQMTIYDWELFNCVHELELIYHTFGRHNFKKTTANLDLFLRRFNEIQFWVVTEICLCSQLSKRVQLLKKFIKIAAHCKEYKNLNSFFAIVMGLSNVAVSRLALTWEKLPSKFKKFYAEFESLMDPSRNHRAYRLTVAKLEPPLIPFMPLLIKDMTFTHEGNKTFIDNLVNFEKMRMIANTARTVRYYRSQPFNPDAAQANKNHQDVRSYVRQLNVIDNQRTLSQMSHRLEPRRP
EPAC2 ag: EPAC2 (human) agonism; Q8WZA2; EPAC2 activation, biochemical qHTS; response scale: 100% = 6.5 mM cAMP response; 360,000 compounds, 0.079% hits; Potency, µM (titrated, usually from 154 µM), actives largely listed as activators; also: nearly all actives have a fitted effect of over 50% in size
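EPAC2 (100 nM) mixed with Rap1B loaded with BODIPY-GDP (250 nM) plus 50 uM unlabeled GDP; compounds pinned in, 5 min RT, then read every 5 min for 30 min (ex 480, em 540 nm). Normalized to cAMP control.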
EPAC1 ag: EPAC1 (human) agonism | O95398 | EPAC1 agonist qHTS, biochemical assay; response scale: 100% = response to 6.5 mM cAMP | Potency, µM (titrated, usually from 154 µM), hits mostly activators | 360,000 compounds, 0.073% hits | AID 720707; also: nearly all actives have a fitted effect of over 60% in size
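Nucleotide exchange by EPAC1 (100 nM) on Rap1B–BODIPY-GDP (250 nM) in the presence of 50 uM GDP is tracked fluorescently at 480/540 nm over 30 min. Signals are normalized to a 6.5 mM cAMP control.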
USP1 inh: blocks the human USP1/UAF1 deubiquitinase complex. O94782. recombinant USP1/UAF1, Ub-Rhodamine cleavage fluorescence. Potency, µM (top dose mostly 57.1 µM), actives largely listed as inhibitors. 390,000 compounds, 0.23% hits. AID 743255; also: nearly all actives have a fitted effect of over 60% in size
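USP1/UAF1 complex (1 nM) preincubated 15 min at room temperature with compound, then Ub-Rho substrate (150 nM final) added. Kinetic fluorescence at 480/540 nm over 6 reads at 60 s intervals; 50 mM HEPES pH 7.8, 0.5 mM EDTA, 0.1 mg/ml BSA, 1 mM TCEP, 0.01% Tween-20.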
Numbers stand for hits; 0 = inactive; ? = inconclusive; - = not tested or not shown. This is a sample that favours compounds with a hit; in the whole collection about 0.49% have one here. Calls follow the shape of the dose curve; as a rule, active = well fitted curve in the direction sought with a large enough effect; inconclusive = small, poorly fitted or top-dose-only effect, or another doubt; inactive = no such curve, though single readings can be large; an effect the other way counts as inactive or inconclusive.

SMILES	EPAC1 antagonist	EPAC2 antagonist	EPAC2 ag	EPAC1 ag	USP1 inh
O=C1c2cccnc2C(=O)N1CO	0	0	0	0	0
COC(=O)CSc1nc(C)cc(Oc2ccccc2)n1	50µM	0	0	0	0
COc1ccccc1C(=O)Oc1ccc2c(c1)O/C(=C\c1ccncc1)C2=O	0	0	0	100µM	?
COC(=O)CC1(c2ccc(OC)cc2)C(=O)c2ccccc2C1=O	0	45µM	0	0	0
Cc1ccc(Oc2ccc(S(=O)(=O)Nc3ccc(C(=O)O)cc3)cc2)cc1	0	0	0	0	0
O=C(c1ccco1)[C@@H]1[C@@H]2C(=O)N(c3ccccc3)C(=O)[C@@H]2C2c3ccccc3C=CN21 (some centres not stated)	0	0	0	0	10µM
Cc1nn(C)c2c1c(-c1ccccc1)cc(=O)n2Cc1ccccc1Cl	-	-	-	-	0
CCOc1ccc(/C=C2/SC(=O)NC2=S)cc1	0	0	0	0	0
COc1cc2c(cc1OC)CN(C(=O)c1cc(Cl)nc(Cl)c1)CC2	0	0	0	0	0
Cc1cc(C)c(S(=O)(=O)/N=C2\C=C(Nc3ccc(C(=O)O)cc3)C(=O)c3ccccc32)c(C)c1	0	0	0	100µM	14.1µM
CCN1CCN(Cc2c(O)ccc3c(=O)c(-c4ccccc4OC)coc23)CC1	0	0	0	0	0
N#C/C(=C\N1CCN(Cc2ccc3c(c2)OCO3)CC1)c1nc2ccccc2s1	0	0	0	0	31.6µM
Cc1cccc(-n2c(=O)c3c(c4cc(C)ccc4n3C)n(CC(=O)Nc3ccc(C)cc3C)c2=O)c1	-	-	-	-	0
COc1ccc(C2CC(=O)Nc3c2c(=O)n(C)c2nc4ccccc4n32)cc1 (configuration not stated)	-	-	-	-	0
Cc1cc(C)c(NC(=O)Cn2c(=O)n(CCC(C)C)c(=O)c3cccnc32)c(C)c1	-	-	-	-	0
CSC1=NSC2=NC(=O)/C(=C/c3coc4ccc(O)cc4c3=O)C(=N)N12	0	0	100µM	79µM	22µM
CCN(CC)c1ccc2cc(C(N)=O)c(=O)oc2c1	0	0	0	0	?
CCOc1ccc(NC(=O)/C(C#N)=C\c2ccc(N3CCCC3)c(C)c2)cc1	0	0	0	0	22µM
O=C1/C(=C/c2ccco2)Oc2c1ccc(O)c2CN1CCCCC1	0	0	0	?	32µM
O=S(=O)(O)c1ccc(O)c2cc(Nc3ccccc3)ccc12	10µM	?	0	0	13µM
CC1=NN(c2ccccc2)C(=O)/C1=C/c1c(O)n(-c2ccc(F)c(Cl)c2)[nH]c1=O	50µM	89µM	0	0	0
CN(N=Nc1cccc([N+](=O)[O-])c1)c1ccccc1	0	0	0	0	0
NS(=O)(=O)c1cc(C(=O)NC2CCSc3ccccc32)ccc1Cl (configuration not stated)	28µM	35µM	0	0	?
CC1(C)CC(=O)C2=C(C1)c1c(ccc3ccccc13)NC2c1cc([N+](=O)[O-])cc([N+](=O)[O-])c1O (configuration not stated)	32µM	79µM	0	0	?
CCCCn1c(NC(=O)c2ccc(Br)o2)c(S(=O)(=O)c2ccccc2)c2nc3ccccc3nc21	0	0	0	0	28µM
SMILES	EPAC1 antagonist	EPAC2 antagonist	EPAC2 ag	EPAC1 ag	USP1 inh
Cc1ccc2sc(N(Cc3cccnc3)C(=O)CCOc3ccccc3)nc2c1C	-	-	-	-	0
O=C1/C(=C/c2ccc(O)c(O)c2)Oc2cc(O)ccc21	?	0	0	0	0
O=C1C2C3C=CC(C3)C2C(=O)N1Cc1ccccc1 (configuration not stated)	0	0	0	0	0
COc1ccc(OC)c(/C=c2\sc3nc(-c4cccs4)nn3c2=O)c1	0	0	100µM	112µM	32µM
O=C(CCc1nc2cccnc2n1Cc1ccccc1)NCc1cccc(Cl)c1	-	-	-	-	0
COc1cc(NC(=O)c2cnc(N)s2)cc(C(=O)Nc2cccc(C(F)(F)F)c2)c1	40µM	0	0	0	0
COc1cc(OC)c(OC)cc1CN1CCc2nc(Nc3ccc4c(c3)OCCO4)ncc2C1	-	-	-	-	0
COC1=C(N)C(=O)c2nc(-c3nc(C(=O)O)c(C)c(-c4ccc(OC)c(OC)c4O)c3N)ccc2C1=O	0	0	0	0	11.2µM
Nc1ccc(C(=O)O)c(O)c1	0	0	0	0	0
COc1ccc(-c2c(-c3cc(OC)cc(OC)c3)n(C)c3ccc(Br)cc23)cc1	0	0	0	0	0
C=CCN=c1scc(-c2ccco2)n1/N=C/c1ccc(O)c(O)c1O	56µM	0	0	0	0
CCN(CC)C(=O)Cn1c(C)c(/C=C/c2cc[n+](C)cc2)c2ccccc21	0	0	?	0	25µM
COc1cc(/C=C2\Oc3cc(O)ccc3C2=O)ccc1O	0	0	0	0	28µM
COc1cccc(CN2C(=O)C(C)Oc3ccccc32)c1 (configuration not stated)	0	0	0	0	0
C[C@@H](NC(=O)C1(c2ccccc2)CCN(C(=O)OC(C)(C)C)CC1)C(=O)N[C@@H](C(=O)O)c1ccccc1	56.2µM	?	0	0	0
COc1ccc(OC)c(Nc2cc3ccccc3c(=O)[nH]2)c1	?	0	0	0	5.01µM
N=C1/C(=C/c2cccs2)C(=O)N=C2SN=C(SCc3ccccc3)N12	79µM	0	0	0	0
CC1CC(=O)c2c(cc3c(-c4c(O)cc(O)c5c(O)c6c(cc45)OC(C)CC6=O)c(O)cc(O)c3c2O)O1 (configuration not stated)	?	0	0	0	32µM
CCN(CC)c1nc(N)c2c(N)n(-c3ccccc3C)c(=S)c(C#N)c2c1C#N	89µM	0	0	0	0
CCc1ccc(NC(=O)Cn2c(=O)n(CCc3ccccc3)c(=O)c3sc4ccccc4c32)cc1	-	-	-	-	0
Cc1nn2c(=O)cc(COC(=O)c3ccc(NC(=O)COc4ccc(Cl)cc4)cc3)nc2s1	-	-	-	-	0
CCOc1cc(S(=O)(=O)N(CC)CC)ccc1Cl	0	39.8µM	0	0	0
COc1ccccc1CNC(=O)CC(c1ccc(C)cc1)N1Cc2ccccc2C1=O (configuration not stated)	-	-	-	-	0
O=C(O)CCCNc1cc(N2CCN(C(=O)c3ccco3)CC2)c2noc3c2c1C(=O)c1ccccc1-3	0	0	?	?	28.2µM
O=C1CC(c2ccccc2)Oc2cc(O)cc(O)c21 (configuration not stated)	0	0	0	0	0
CSC1=NSC2=NC(=O)/C(=C/c3coc4ccccc4c3=O)C(=N)N12	0	0	89µM	100µM	25µM
COc1cc(NC(=O)c2ccnc(N)c2)cc(C(=O)Nc2cccc(C(F)(F)F)c2)c1	71µM	0	0	0	0
CN1CCS/C1=C/C=C1\SC(=S)N(CC(=O)O)C1=O	0	?	0	?	25µM
O=C(CSc1nc2nc(-c3cccs3)cc(C(F)(F)F)c2c(=O)[nH]1)Nc1ccc(F)c(F)c1	79µM	0	0	0	0
